Experimental findings from PubChem BioAssay (EPA / NIEHS) are described below.

Assay [1] addresses Histone deacetylase 3 (Homo sapiens) (UniProt O15379). The assay is described as follows: NVS_ENZ_hHDAC3: NovaScreen (NVS) Enzymatic Assay for human Histone Deacetylase 3 (HDAC3) (AID 2283163). As for the experimental part:
NVS_ENZ_hHDAC3 is a biochemical, single-readout assay that uses extracted gene-proteins in a cell-free assay. Measurements were taken 1 hour after chemical dosing in a 384-well plate.NVS_ENZ_hHDAC3 is one of one assay component(s) measured or calculated from the NVS_ENZ_hHDAC3 assay. It is designed to make measurements of enzyme activity, a form of enzyme reporter, as detected with fluorescence intensity signals by Fluorescence and electrophoretic mobility shift technology.Data from the assay component NVS_ENZ_hHDAC3 was analyzed into 1 assay endpoint. This assay endpoint, NVS_ENZ_hHDAC3, was analyzed in the positive analysis fitting direction relative to DMSO as the negative control and baseline of activity. Using a type of enzyme reporter, loss-of-signal activity can be used to understand changes in the enzymatic activity as they relate to the gene HDAC3. Furthermore, this assay endpoint can be referred to as a primary readout, because this assay has produced multiple assay endpoints where this one serves a enzymatic activity function. To generalize the intended target to other relatable targets, this assay endpoint is annotated to the hydrolase intended target family, where the subfamily is histone deacetylase. […]

The target of assay [2] is human FYN Proto-Oncogene, Src family Tyrosine Kinase (Fyn), FYN (gene 2534) (UniProt P06241). The assay is described as follows: NVS_ENZ_hFyn: NovaScreen (NVS) Enzymatic Assay for human FYN Proto-Oncogene, Src family Tyrosine Kinase (Fyn) (AID 2283161). The procedure, abridged:
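Cell-free kinase activity read by fluorescence after mobility-shift separation of substrate and product, 1 h post-dose. Initial single concentration 25 uM in duplicate, then concentration-response follow-up; DMSO baseline.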

The target of assay [3] is human IkappaB Kinase alpha (IKKa), CHUK (gene 1147) (UniProt O15111). The assay is described as follows: NVS_ENZ_hIKKa: NovaScreen (NVS) Enzymatic Assay for human IkappaB Kinase alpha (IKKa) (AID 2283167). How it is done: (§1) NVS_ENZ_hIKKa is a biochemical, single-readout assay that uses extracted gene-proteins in a cell-free assay. Measurements were taken 1 hour after chemical dosing in a 384-well plate.NVS_ENZ_hIKKa is one of one assay component(s) measured or calculated from the NVS_ENZ_hIKKa assay. It is designed to make measurements of enzyme activity, a form of enzyme reporter, as detected with fluorescence intensity signals by Fluorescence and electrophoretic mobility shift technology.Data from the assay component NVS_ENZ_hIKKa was analyzed into 1 assay endpoint. This assay endpoint, NVS_ENZ_hIKKa, was analyzed in the positive analysis fitting direction relative to DMSO as the negative control and baseline of activity. Using a type of enzyme reporter, loss-of-signal activity can be used to understand changes in the enzymatic activity as they relate to the gene CHUK. Furthermore, this assay endpoint can be referred to as a primary readout, because this assay has produced multiple assay endpoints where this one serves a enzymatic activity function. To generalize the intended target to other relatable targets, this assay endpoint is annotated to the kinase intended target family, where the subfamily is serine/threonine kinase.
Chain of human IkappaB Kinase alpha (IKKa), CHUK (gene 1147) (O15111 whole entry, looked up): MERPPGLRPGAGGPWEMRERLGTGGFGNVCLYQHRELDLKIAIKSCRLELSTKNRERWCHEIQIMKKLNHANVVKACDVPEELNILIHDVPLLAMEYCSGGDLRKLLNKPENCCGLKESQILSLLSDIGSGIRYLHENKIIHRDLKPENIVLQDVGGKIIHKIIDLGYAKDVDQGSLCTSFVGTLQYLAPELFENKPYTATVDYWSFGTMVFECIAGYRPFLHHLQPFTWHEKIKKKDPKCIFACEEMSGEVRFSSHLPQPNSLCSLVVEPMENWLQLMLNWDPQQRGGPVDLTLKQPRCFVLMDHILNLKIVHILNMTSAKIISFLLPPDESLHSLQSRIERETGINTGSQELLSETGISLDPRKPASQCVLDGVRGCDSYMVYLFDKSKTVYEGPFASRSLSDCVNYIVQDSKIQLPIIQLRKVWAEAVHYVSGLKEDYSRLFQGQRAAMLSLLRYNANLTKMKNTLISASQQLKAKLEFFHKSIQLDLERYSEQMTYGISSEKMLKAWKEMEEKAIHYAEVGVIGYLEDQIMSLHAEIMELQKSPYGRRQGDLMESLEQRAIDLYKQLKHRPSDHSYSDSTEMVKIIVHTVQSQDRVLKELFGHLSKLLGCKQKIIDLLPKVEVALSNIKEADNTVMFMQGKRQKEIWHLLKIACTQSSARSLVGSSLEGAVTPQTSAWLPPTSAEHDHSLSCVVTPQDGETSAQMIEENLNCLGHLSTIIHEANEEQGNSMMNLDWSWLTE
(§2) Binding assays used specific radioligands (tritiated, iodinated) with non-radioactive competitive displacement ligands in agonist or antagonist protocols (as indicated) and various reference compounds and inhibitors to titrate specific binding to receptors and transporters. Most enzyme assays (CYPs, kinases, phosphatases, proteases, HDACs) used recombinant protein and specific substrates (fluorescence mostly, some colorimetric and radioactive) and inhibitors, followed by a biochemical separation of substrate and product. All assays for the biochemical HTS were initially run in duplicate at a single concentration (10 uM for CYP450 assays and 25 uM for all others). […]

Assay [4] has as its target human Ephrin type-A Receptor 2 (EphA2), EPHA2 (gene 1969) (UniProt P29317). The assay is described as follows: NVS_ENZ_hEphA2: NovaScreen (NVS) Enzymatic Assay for human Ephrin type-A Receptor 2 (EphA2) (AID 2283155). The procedure, abridged: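 Enzyme activity of recombinant EphA2 read by fluorescence after mobility-shift separation, 1 h after dosing. Chemicals first tested at 25 uM (duplicate); those passing threshold run as concentration series, top 50 uM, single replicate, relative to DMSO.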

The target in assay [5] is human Ephrin type-A Receptor 1 (EphA1), EPHA1 (gene 2041) (UniProt P21709). In words: NVS_ENZ_hEphA1: NovaScreen (NVS) Enzymatic Assay for human Ephrin type-A Receptor 1 (EphA1) (AID 2283158).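 Further: activity is signal loss versus DMSO meaning EphA1 kinase inhibition.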 How it is done:
as §1, with “NVS_ENZ_hEphA1” for “NVS_ENZ_hIKKa”, “plate.NVS_ENZ_hEphA1” for “plate.NVS_ENZ_hIKKa”, “NVS_ENZ_hEphA1,” for “NVS_ENZ_hIKKa,”, “EPHA1.” for “CHUK.”, “receptor tyrosine” for “serine/threonine”
as §2

Assay [6] addresses human Fibroblast Growth Factor Receptor 1 (FGFR1), FGFR1 (gene 2260) (UniProt P11362). The assay is described as follows: NVS_ENZ_hFGFR1: NovaScreen (NVS) Enzymatic Assay for human Fibroblast Growth Factor Receptor 1 (FGFR1) (AID 2283159).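 On AC50: hits lower the signal so potencies describe inhibitors of the kinase.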 Summed up: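 Cell-free recombinant kinase with fluorescent substrate, product separated by electrophoretic mobility shift; read 1 hour after dosing, loss of signal relative to DMSO. Initial screen in duplicate at 25 uM, actives followed in concentration series.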

Assay [7] has as its target human Ephrin type-B Receptor 2 (EphB2), EPHB2 (gene 2048) (UniProt P29323). In words: NVS_ENZ_hEphB2: NovaScreen (NVS) Enzymatic Assay for human Ephrin type-B Receptor 2 (EphB2) (AID 2283156). The procedure, abridged:
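Compounds were first tested in duplicate at 25 uM, with hits rerun singly in concentration series up to 50 uM. Enzyme activity on fluorescent substrate was read at 1 h by mobility-shift separation, scored as signal loss relative to DMSO.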

Assay [8] concerns the target human Esterase Plasma (ES), BCHE (gene 590) (UniProt P06276). In words: NVS_ENZ_hES: NovaScreen (NVS) Enzymatic Assay for human Esterase Plasma (ES) (AID 2283157). The procedure, abridged:
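Human plasma-derived enzyme, cell-free, colorimetric readout at 0.25 h. Primary screen 25 uM in duplicate; hits (e.g. ≥30% inhibition) rerun singleton up to 50 uM. DMSO = negative control/baseline.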

The target in assay [9] is Glycogen synthase kinase-3 beta (Homo sapiens) (UniProt P49841). In words: NVS_ENZ_hGSK3b: NovaScreen (NVS) Enzymatic Assay for human Glycogen Synthase Kinase-3 beta (GSK3b) (AID 2283165). As for the experimental part:
as §1, with “NVS_ENZ_hGSK3b” for “NVS_ENZ_hIKKa”, “plate.NVS_ENZ_hGSK3b” for “plate.NVS_ENZ_hIKKa”, “NVS_ENZ_hGSK3b,” for “NVS_ENZ_hIKKa,”, “GSK3B.” for “CHUK.”
as §2

Assay [10] addresses Protein deacetylase HDAC6 (Homo sapiens) (UniProt Q9UBN7). In words: NVS_ENZ_hHDAC6: NovaScreen (NVS) Enzymatic Assay for human Histone Deacetylase 6 (HDAC6) (AID 2283164). Summed up:
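Concentration-response runs up to 50 uM followed a duplicate 25 uM single-point screen. Deacetylase activity of recombinant human HDAC6 read by fluorescence after 1 h, with mobility-shift separation of substrate and product; DMSO as baseline.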

As usually defined, the AC50 is the midpoint of the concentration-response curve, whichever way the signal moves.

The structures appear in SMILES notation. Several values for one entry are separate records, joined by “and”; a condition that tells them apart may be missing. Identical values can stand only once. Records with an inconclusive call do not appear. Activity calls are given as the source filed them. How the source made its calls: active means hit-call score of the fitted dose curve at least 0.9, where 1 is the maximum; inconclusive means response in the unintended direction; inactive means score below 0.9.

Chain of human Fibroblast Growth Factor Receptor 1 (FGFR1), FGFR1 (gene 2260) (P11362 whole entry, looked up): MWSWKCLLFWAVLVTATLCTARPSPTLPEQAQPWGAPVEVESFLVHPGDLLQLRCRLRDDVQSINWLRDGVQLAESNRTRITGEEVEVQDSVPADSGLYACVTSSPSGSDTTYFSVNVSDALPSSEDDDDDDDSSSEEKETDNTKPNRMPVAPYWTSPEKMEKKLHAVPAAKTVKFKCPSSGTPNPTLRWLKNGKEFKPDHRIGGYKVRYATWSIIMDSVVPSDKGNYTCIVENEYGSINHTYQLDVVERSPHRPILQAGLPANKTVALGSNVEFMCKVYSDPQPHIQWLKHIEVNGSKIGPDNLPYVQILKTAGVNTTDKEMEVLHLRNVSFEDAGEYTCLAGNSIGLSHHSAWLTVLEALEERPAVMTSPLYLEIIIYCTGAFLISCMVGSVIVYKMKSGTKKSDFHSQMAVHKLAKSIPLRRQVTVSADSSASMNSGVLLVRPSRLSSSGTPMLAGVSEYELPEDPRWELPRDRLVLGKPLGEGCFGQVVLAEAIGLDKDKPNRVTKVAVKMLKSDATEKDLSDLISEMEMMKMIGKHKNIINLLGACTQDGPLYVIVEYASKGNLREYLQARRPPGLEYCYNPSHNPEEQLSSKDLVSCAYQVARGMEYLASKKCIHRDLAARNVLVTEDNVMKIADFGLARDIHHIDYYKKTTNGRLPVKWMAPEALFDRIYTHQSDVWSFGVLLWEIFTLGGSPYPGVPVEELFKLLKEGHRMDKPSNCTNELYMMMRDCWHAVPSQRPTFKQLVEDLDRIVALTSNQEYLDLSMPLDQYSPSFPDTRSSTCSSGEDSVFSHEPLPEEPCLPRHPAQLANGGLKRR
Chain of human Esterase Plasma (ES), BCHE (gene 590) (P06276 whole entry, looked up): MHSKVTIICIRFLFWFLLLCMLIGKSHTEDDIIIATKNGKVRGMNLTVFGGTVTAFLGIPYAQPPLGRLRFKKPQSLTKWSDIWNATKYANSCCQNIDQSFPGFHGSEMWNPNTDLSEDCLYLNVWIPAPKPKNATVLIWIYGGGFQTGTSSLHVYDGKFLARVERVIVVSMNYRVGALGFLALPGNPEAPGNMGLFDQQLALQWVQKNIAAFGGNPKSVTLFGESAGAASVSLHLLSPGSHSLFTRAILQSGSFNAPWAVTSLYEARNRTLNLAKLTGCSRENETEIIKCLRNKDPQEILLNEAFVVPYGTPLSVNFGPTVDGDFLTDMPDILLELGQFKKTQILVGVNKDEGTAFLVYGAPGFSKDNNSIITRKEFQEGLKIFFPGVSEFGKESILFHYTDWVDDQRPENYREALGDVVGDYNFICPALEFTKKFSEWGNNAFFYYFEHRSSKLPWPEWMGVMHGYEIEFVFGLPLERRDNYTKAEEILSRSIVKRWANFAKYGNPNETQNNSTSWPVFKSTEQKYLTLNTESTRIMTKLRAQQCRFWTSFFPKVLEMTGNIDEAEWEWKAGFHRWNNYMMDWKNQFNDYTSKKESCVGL
Chain of human Ephrin type-A Receptor 2 (EphA2), EPHA2 (gene 1969) (P29317 whole entry, looked up): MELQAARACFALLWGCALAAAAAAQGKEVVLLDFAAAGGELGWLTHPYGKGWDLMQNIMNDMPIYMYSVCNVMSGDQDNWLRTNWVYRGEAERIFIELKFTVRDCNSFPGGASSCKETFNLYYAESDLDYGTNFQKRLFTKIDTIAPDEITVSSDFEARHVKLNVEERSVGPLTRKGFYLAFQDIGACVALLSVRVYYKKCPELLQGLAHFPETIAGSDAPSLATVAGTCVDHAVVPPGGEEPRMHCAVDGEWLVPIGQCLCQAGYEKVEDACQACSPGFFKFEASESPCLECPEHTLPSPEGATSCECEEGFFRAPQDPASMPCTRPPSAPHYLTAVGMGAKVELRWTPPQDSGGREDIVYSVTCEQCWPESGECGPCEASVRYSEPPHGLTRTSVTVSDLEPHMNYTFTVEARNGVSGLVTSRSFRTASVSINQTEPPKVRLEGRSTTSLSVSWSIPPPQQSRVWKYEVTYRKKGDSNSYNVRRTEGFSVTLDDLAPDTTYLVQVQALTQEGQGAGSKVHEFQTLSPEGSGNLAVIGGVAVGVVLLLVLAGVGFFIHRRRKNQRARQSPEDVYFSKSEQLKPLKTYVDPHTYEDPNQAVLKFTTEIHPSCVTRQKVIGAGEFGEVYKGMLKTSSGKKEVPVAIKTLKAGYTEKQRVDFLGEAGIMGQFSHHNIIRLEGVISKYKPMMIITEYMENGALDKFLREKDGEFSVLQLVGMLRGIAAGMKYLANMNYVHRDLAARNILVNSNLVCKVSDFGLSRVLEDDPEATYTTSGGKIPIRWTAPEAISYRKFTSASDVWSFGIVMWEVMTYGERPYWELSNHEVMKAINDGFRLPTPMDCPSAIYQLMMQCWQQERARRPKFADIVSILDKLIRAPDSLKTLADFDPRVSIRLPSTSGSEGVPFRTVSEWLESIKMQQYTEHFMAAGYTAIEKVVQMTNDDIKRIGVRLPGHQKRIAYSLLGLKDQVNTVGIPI
Chain of Glycogen synthase kinase-3 beta (Homo sapiens) (P49841 whole entry, looked up): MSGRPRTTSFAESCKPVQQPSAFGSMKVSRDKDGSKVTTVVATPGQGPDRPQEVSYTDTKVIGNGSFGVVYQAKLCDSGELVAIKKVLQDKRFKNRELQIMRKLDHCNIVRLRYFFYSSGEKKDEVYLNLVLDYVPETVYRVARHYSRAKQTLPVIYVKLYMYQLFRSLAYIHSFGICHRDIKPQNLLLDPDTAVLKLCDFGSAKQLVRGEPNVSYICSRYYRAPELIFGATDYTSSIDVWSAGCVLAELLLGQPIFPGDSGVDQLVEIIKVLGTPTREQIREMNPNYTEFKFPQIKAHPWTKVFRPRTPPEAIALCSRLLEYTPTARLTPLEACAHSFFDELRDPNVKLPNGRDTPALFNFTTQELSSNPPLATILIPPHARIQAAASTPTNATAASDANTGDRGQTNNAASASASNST
Chain of human FYN Proto-Oncogene, Src family Tyrosine Kinase (Fyn), FYN (gene 2534) (P06241 whole entry, looked up): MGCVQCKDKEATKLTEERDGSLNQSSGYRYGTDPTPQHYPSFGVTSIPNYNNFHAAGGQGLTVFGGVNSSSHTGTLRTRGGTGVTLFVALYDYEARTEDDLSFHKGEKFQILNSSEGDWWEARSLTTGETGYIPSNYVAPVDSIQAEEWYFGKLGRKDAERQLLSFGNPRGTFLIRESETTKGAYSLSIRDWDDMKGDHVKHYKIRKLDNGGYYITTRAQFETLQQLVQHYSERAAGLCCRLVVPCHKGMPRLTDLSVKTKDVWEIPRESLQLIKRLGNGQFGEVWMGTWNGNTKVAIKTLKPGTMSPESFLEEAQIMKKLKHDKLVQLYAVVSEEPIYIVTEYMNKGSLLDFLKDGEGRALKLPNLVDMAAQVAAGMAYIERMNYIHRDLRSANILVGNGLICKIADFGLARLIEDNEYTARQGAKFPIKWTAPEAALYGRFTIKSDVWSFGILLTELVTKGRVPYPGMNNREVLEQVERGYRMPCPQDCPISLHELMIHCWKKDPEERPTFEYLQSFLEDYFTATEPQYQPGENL
Chain of Histone deacetylase 3 (Homo sapiens) (O15379 whole entry, looked up): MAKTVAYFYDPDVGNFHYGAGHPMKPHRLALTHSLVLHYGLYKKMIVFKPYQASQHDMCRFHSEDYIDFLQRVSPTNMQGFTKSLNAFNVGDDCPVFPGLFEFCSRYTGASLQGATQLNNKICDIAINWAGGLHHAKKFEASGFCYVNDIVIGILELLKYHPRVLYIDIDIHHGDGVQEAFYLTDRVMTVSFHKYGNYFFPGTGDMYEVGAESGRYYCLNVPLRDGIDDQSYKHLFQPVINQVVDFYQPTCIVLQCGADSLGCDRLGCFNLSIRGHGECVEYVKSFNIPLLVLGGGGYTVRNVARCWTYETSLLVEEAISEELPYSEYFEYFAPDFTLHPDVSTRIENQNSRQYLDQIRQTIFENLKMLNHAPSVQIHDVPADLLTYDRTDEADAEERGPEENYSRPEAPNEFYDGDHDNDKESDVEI

On to `O=C(NC(=O)c1c(F)cccc1F)Nc1ccc(OC(F)(F)C(F)OC(F)(F)F)c(Cl)c1` (stereo unspecified), for which the compound was classed as inactive in assay [1]. On to `O=C(O)C(F)(F)C(F)(F)C(F)(F)C(F)(F)C(F)(F)C(F)(F)C(F)(F)F`, for which the compound was classed as inactive in assay [2] and in assay [3]. Regarding `O=[N+]([O-])/N=C1\NCCN1Cc1ccc(Cl)nc1`, the compound was called inactive in assay [4] and in [5]. For `CC[C@H](C)[C@H]1O[C@]2(C=C[C@@H]1C)C[C@@H]1C[C@@H](C/C=C(\C)[C@@H](O[C@H]3C[C@H](OC)[C@@H](O[C@H]4C[C@H](OC)[C@@H](O)[C@H](C)O4)[C@H](C)O3)[C@@H](C)/C=C/C=C3\CO[C@@H]4[C@H](O)C(C)=C[C@@H](C(=O)O1)[C@]34O)O2` (tested in a mixture with another compound), the compound was classed as inactive in assay [6]. `Oc1ccc(Cl)cc1Cc1ccccc1`: the call in assay [4], in assay [7], in assay [8] and in assay [9] was inactive. In the case of `CNC(=O)/C=C(\C)OP(=O)(OC)OC`, in [8], the AC50 is 18.3 µM (active). For the compound `ClC1C(Cl)C(Cl)C(Cl)C(Cl)C1Cl` (stereo unspecified), the call in [5] and in assay [6] was inactive. In addition, the AC50 in assay [10] was 0.00517 µM (active). For the compound `CC1(C)C(C=C(Cl)Cl)C1C(=O)OC(C#N)c1ccc(F)c(Oc2ccccc2)c1` (stereo unspecified), the result in assay [4] was inactive. `COP(=S)(OC)Oc1ccc([N+](=O)[O-])cc1`: the call in [8] was inactive. Take `COC(=O)c1ccccc1S(=O)(=O)NC(=O)N(C)c1nc(C)nc(OC)n1`: in [2], the compound was called inactive. Regarding `CCOCN(C(=O)CCl)c1c(C)cccc1CC`, the compound was classed as inactive in [7]. Take `N#Cc1c(Cl)c(Cl)c(Cl)c(C#N)c1Cl`: the AC50 in [9] was 25 µM (active).

Turning to `CNC(=O)Oc1cccc(N=CN(C)C)c1`, in assay [8], the call was inactive. In the case of `O=S(=O)(O)C(F)(F)C(F)(F)C(F)(F)C(F)(F)C(F)(F)C(F)(F)C(F)(F)C(F)(F)F`, the AC50 is 15.8 µM (active) in assay [4]; 39.7 µM (active) and 24.3 µM (active) in assay [6]; 47 µM (active) in assay [2]; 17.4 µM (active) and 10.3 µM (active) in assay [1]; 39.3 µM (active) in assay [9]; 27.2 µM (active) and 25.9 µM (active) in [3].
